# From PubChem
# A selection: hits, their analogues and other compounds. The true share with any hit is near 2.3%.
# Mcl1-Bid inh = Mcl-1/Bid binding inhibitors, primary screen, biochemical, TR-FRET, 1536-well. Induced myeloid leukemia cell differentiation protein Mcl-1 (Homo sapiens), Q07820. TR-FRET Mcl-1/Bid-Dy647 peptide binding. inhibition, % at 21.7 µM. actives 0.97% (n = 220,000). AID 1021, 2008;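 active = compounds that cut the binding signal by more than half at the single screening dose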;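 also: His-tagged Mcl-1 with europium anti-His antibody binding Bid BH3 peptide; 0% = Mcl-1 plus peptide wells and 100% = peptide-only wells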
# Target sequence (Q07820 whole entry, looked up): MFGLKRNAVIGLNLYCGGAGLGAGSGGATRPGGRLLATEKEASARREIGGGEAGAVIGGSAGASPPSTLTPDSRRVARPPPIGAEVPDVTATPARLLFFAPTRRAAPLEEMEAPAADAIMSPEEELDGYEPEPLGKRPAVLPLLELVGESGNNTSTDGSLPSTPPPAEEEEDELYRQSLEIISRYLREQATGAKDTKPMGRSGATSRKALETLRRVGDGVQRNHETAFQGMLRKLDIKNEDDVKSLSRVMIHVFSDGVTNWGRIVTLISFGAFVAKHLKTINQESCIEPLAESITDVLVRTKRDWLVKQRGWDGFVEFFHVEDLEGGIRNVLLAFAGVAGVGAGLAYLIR
# GLD-1 TGE inh = GLD-1/TGE RNA complex disruptors, primary screen, biochemical, fluorescence polarization | inhibition, % at 5.96 µM | Female germline-specific tumor suppressor gld-1 (Caenorhabditis elegans), Q17339 | purified GLD-1 + fluorescein TGE RNA | actives 0.44% (n = 320,000);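 active = percent inhibition above a per-plate cutoff, the plate mean of test compounds plus 3 SD, cut at about 30% in these data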;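 also: 0% = DMSO wells with GLD-1 and probe and 100% = wells lacking GLD-1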
# Bcl-xL primary = inhibitors of human Bcl-xL, primary screen, biochemical, fluorescence polarization, HTS | Bcl-2-like protein 1 (Homo sapiens), Q07817 | GST-Bcl-xL / FITC-Bim BH3 peptide fluorescence polarization | inhibition, % at 10.9 µM | actives 0.7% (n = 320,000);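 active = inhibition above the mean of all tested compounds plus 3 SD, cutoff set per campaign, cut at about 30% in these data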;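 also: 0% = DMSO wells and 100% = unlabeled Bim-BH3 peptide competitor; inhibitors lower millipolarization by displacing the labeled peptide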
# Target sequence (Q07817 whole entry, looked up): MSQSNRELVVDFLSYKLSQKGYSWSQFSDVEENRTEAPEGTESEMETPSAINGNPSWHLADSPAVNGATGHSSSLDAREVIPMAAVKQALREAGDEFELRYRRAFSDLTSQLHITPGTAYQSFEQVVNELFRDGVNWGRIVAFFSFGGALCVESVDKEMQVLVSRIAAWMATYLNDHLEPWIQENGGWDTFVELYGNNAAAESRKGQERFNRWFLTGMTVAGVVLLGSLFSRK
# MCL1 BIM primary = inhibitors of MCL1 binding to BIM-BH3, primary screen, biochemical, fluorescence polarization | actives 0.68% (n = 320,000) | inhibition, % at 10.9 µM | Induced myeloid leukemia cell differentiation protein Mcl-1 (Homo sapiens), Q07820 | GST-MCL1 / FITC-Bim-BH3 fluorescence polarization | AID 2057, 2009;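 active = inhibition above the mean inhibition of all tested compounds plus 3 SD, set per campaign, cut at about 40% in these data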;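 also: 0% = DMSO wells and 100% = unlabeled Bim-BH3 peptide control; higher means more loss of mP so more displacement of Bim peptide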
# Mcl1 Noxa PPI = Mcl-1/Noxa binding inhibitors, primary screen, biochemical, TR-FRET, 1536-well | TR-FRET Mcl-1/Noxa peptide binding, 2 h | actives 1.5% (n = 220,000) | Induced myeloid leukemia cell differentiation protein Mcl-1 (Homo sapiens), Q07820 | inhibition, % at 21.7 µM;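 active = compounds that cut the protein-peptide binding signal by more than 50% relative to plate controls in a single-dose test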;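 also: His-tagged Mcl-1 with rhodamine Noxa BH3 peptide and terbium anti-His antibody; 0% = Mcl-1 plus Noxa peptide wells and 100% = peptide-only wells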
# Mcl-1 Bim block = inhibitors of Bim peptide binding to Mcl-1, primary screen, biochemical, bead-based flow cytometry, multiplex. Induced myeloid leukemia cell differentiation protein Mcl-1 (Homo sapiens), Q07820. Bim peptide-Mcl-1 binding. inhibition, % at 10 µM. actives 0.1% (n = 190,000). AID 1009, 2008; in the data active = inhibition above about 40%;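 also: 0% = no compound tracer wells and 100% = peptide blocker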
# * hit, by the source's call; . = no result given.
SMILES,Mcl1-Bid inh,GLD-1 TGE inh,Bcl-xL primary,MCL1 BIM primary,Mcl1 Noxa PPI,Mcl-1 Bim block
Cc1ccccc1Cn1cc(NC(=O)c2cc(C3CC3)on2)cn1,20,3,0,2,-21,.
CCOc1ccccc1C(=O)NC(C(=O)NCCc1ccccn1)C(C)C (stereo unspecified),.,4,.,.,.,.
CN(C)C(CNC(=O)CSc1nc2ccccc2c(=O)n1Cc1ccco1)c1ccccc1 (stereo unspecified),.,6,6,-1,.,.
O=C(O)CCCN1C(=O)/C(=C\c2ccc(-c3nc4ccccc4s3)o2)SC1=S,87*,-7,16,23,104*,.
COc1ccccc1C(=O)COC(=O)C1(C)CC1(Cl)Cl (stereo unspecified),.,-1,.,.,.,.
CCOC(=O)c1c(NC(=O)c2cc(-c3ccc(O)cc3)on2)sc(C(C)=O)c1C,-16,-7,1,-2,84*,-8
Cc1cc(CC(=O)O)c2oc(-c3ccoc3)cc(=O)c2c1,.,7,38*,47*,.,.
C/C(=N/NC(=O)c1cc(-c2cccc([N+](=O)[O-])c2)n[nH]1)c1cccc(O)c1,-10,-1,-2,-2,5,.
CCN(CC)c1ccc2cc(-c3nc4ccccc4n3C)c(=O)oc2c1,1,-59,27,-6,1,3
CCCCn1c(=O)nc2n(-c3ccccc3)c3ccccc3cc-2c1=O,64*,6,11,11,5,0
O=C(Nc1ccc(F)cc1)C1CCCN1S(=O)(=O)c1ccc(Br)cc1 (stereo unspecified),.,-2,4,2,.,.
CCN(CC)CCCN1C=C2C(=O)C(C)(OC(=O)CCC(=O)OC)C(=O)C(Br)=C2C=C1c1ccc(OC)cc1 (stereo unspecified),.,14,31*,30,.,.
Cc1cc(C)c2c(c1)C1C=CCC1C(c1ccc(S(=O)(=O)N3CCOCC3)cc1)N2 (stereo unspecified),70*,4,12,36,95*,0
O=[N+]([O-])c1cc(Cc2ccccc2)cc(C=Nc2ccc(N3CCOCC3)cc2)c1O,-17,5,29,27,28,2
Cc1cc(/C=c2\sc3nc4ccccc4n3c2=O)c(C)n1-c1ccc(C(=O)O)cc1,-12,.,.,.,65*,0
Cc1cc(/C=N/n2c(COc3ccccc3C)nc3ccccc3c2=O)c(O)c([N+](=O)[O-])c1,-2,6,-1,8,81*,-1
Cc1ccccc1NC(=S)N/N=C/c1ccc(O)cc1O,-256,2,9,20,60*,.
CC(C)(C)c1ccc(/C=N/NC(=S)Nc2cccnc2)cc1,-91,1,6,-3,-23,-1
COc1cc(NC(=O)c2cc3ccccc3cc2O)c(OC)cc1Cl,-32,-3,-2,-8,61*,.
O=C(NC(=O)N1CCCC1)c1csnn1,-32,1,1,-4,-8,.
COc1cc(C(=O)N/N=C/c2ccc(OC(=O)c3cccc(C)c3)c(OC)c2)ccc1O,.,0,4,21,.,.
O=C(Nc1ccc(Cl)cc1)c1cc2c(cc1O)[nH]c1ccccc12,34,10,-1,0,61*,.
Fc1cc2nc(-c3ccncc3)[nH]c2cc1F,71*,0,5,2,-9,1
CCOc1ccc(C2C3=C(Nc4nc(N)[nH]c(=O)c42)c2ccccc2C3=O)cc1 (stereo unspecified),52*,9,12,-1,76*,-7
Oc1ccc(/C=N/Nc2nn3cnnc3c3ccccc23)cc1,-38,4,5,6,51*,.
SMILES,Mcl1-Bid inh,GLD-1 TGE inh,Bcl-xL primary,MCL1 BIM primary,Mcl1 Noxa PPI,Mcl-1 Bim block
CCOc1ncccc1C(=O)NCC(c1ccco1)N1CCCCC1 (stereo unspecified),.,-4,.,.,.,.
CCCCn1c(N)c(N(CCOC)C(=O)C2CCN(S(=O)(=O)c3ccc(Cl)cc3)CC2)c(=O)[nH]c1=O,.,2,-5,-11,.,.
Cc1nc(-c2ccccn2)sc1C(=O)Nc1ccc(F)cc1F,-6,1,4,1,-1,1
COc1ccccc1-c1nnc(NC(=O)c2ccc3c(c2)OCO3)s1,63*,3,-3,-2,14,-2
CCOC(=O)c1c(NC(=O)COC(=O)Cn2c(C)nc3ccccc32)sc2c1CCCC2,56*,0,1,-4,3,-149
COc1ccc2c(=O)c3c(=O)n(Cc4ccco4)c(-c4ccco4)nc3oc2c1,-3,5,22,26,70*,0
COC(=O)c1ccccc1S(=O)(=O)NNC(=O)Nc1ccccc1,.,-3,5,6,.,.
C/C(=N\NC(=O)c1cc(O)ccc1O)c1cccc(NC(=O)c2cccc(Cl)c2)c1,.,0,16,38,.,.
COc1ccc2nc(C)cc(SCC(=O)N/N=C/c3ccc(O)c(O)c3)c2c1,-32,-4,-5,27,54*,16
Cc1[nH]nc2c1C1(CCN(Cc3ccccc3)CC1)C(C#N)=C(N)O2,-25,17,40*,39,12,0
CCC(=O)NCc1cc(-c2nn(C)c(=O)c3ccccc23)ccc1C,5,1,5,3,5,-2
CN(C)c1ccc(NC(=S)NC23CC4CC(CC(C4)C2)C3)cc1,.,10,3,8,.,.
Cc1cc(C(F)(F)F)c(C#N)c(SCC(=O)Nc2nc3ccccc3s2)n1,-37,7,37*,6,-50,.
Cc1cccc(C(=O)Nc2ccnc(-c3cccnc3)n2)c1,91*,0,5,-1,6,-2
Cc1ccc(NS(=O)(=O)c2c(C)noc2C)cc1,.,-5,3,2,.,.
O=C(N/N=C/c1ccc(OC(=O)c2ccc([N+](=O)[O-])cc2)cc1)c1cccnc1,.,2,9,8,.,.
COc1ccc(-c2csc(NC(=O)CSc3nc(C)cs3)n2)cc1,-10,3,5,5,9,-4
O=C(N/N=C/c1ccc(O)cc1)c1cccc(N/N=C/c2ccc(O)cc2)c1,-31,0,10,3,80*,.
Cc1cc(C)c(S(=O)(=O)NCc2cn3c(C)csc3n2)cc1C,3,-1,6,3,76*,0
O=C(CCS(=O)(=O)c1ccccc1)Nc1ccc(-c2nc3ccccc3s2)c(O)c1,-10,2,36*,-1,22,-3
CCCCNC(=O)CSc1ccc(S(=O)(=O)N2CCOCC2)cn1,.,-1,2,-1,.,.
CCOC(=O)NNc1ccc2nonc2c1[N+](=O)[O-],-10,2,17,25,97*,.
